The results in this text go back to PubChem BioAssay (NCATS).

Values joined by “and” are separate entries in the source; they are usually repeats but may differ in a detail not shown here. Identical values can stand only once. Results filed as inconclusive are left out. Active and inactive are the calls of the source. The call rests on the fitted dose curve; in most records, active means well fitted cell-killing curve with a large enough effect; inconclusive means small, poorly fitted or top-dose-only effect; inactive means flat fitted curve, though single readings scatter. Bridge positions count the residues as written; N and C are the ends. Square brackets hold non-standard residues; d marks the D form. Peptide text beside a SMILES is read from it. * marks the point of attachment. ξ: configuration not given here. Octanoyl(6-Me) = CCC(C)CCCCC(=O)*; ξThr(3R) = C[C@@H](O)C(N)C(=O)O; dDab = NCC[C@@H](N)C(=O)O; Dab = NCC[C@H](N)C(=O)O
Potency means the concentration at half of the fitted maximal effect.

A short description of one experiment: Cellular viability qHTS for adrenocortical cancer (ACC) cell line SW-13 (AID 1963989). Further: nearly all actives have a fitted effect of over 65% in size.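 On activity (max response): cells grown in serum-free medium with ITS supplement; on the % scale 0 is the no-effect control and ±100 the full control effect.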 The settings on record: SW-13 ACC cells viability, CellTiter-Glo, 48 h; activity (max response): hits give low values. The method in brief: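 IC50 and maximal-response values come from four-parameter logistic fits of titration data. SW-13 cells in serum-free medium received compounds (up to 46 uM final) for 48 h before CellTiter-Glo luminescence.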
On the technique in general: In qHTS, concentration-response curves come from the screen itself.
Turning to `COc1cc2c(Oc3ccc(NC(=O)C4(C(=O)Nc5ccc(F)cc5)CC4)cc3F)ccnc2cc1OCCCN1CCOCC1`, the Potency was 3.16 µM (active). For the compound `Cc1ccc(S(=O)(=O)Nc2nc3ccccc3nc2Nc2ccc3nsnc3c2)cc1`, the activity (max response) was 0.221% (inactive). Still for that read-out and setting: in the case of `Cc1cc(O)c2c(c1)C(=O)c1cccc(O)c1C2=O` it was -6.49% (inactive); in that of `O=C1N(c2ccccc2)c2ccccc2C1(Cc1ccncc1)Cc1ccncc1`, -5.03% (inactive) and 7.18% (inactive). The same measure, in the same setting: in the case of `NS(=O)(=O)c1cc(Cl)c(Cl)c(S(N)(=O)=O)c1` it was -6.34% (inactive). In the case of `CCc1cccc2c3c([nH]c12)C(CC)(CC(=O)O)OCC3` (centres undefined), the activity (max response) is 7.18% (inactive).

As to `CC(C)C[C@@H](N)[C@H](O)C(=O)N[C@H](C(=O)N[C@H](C(=O)N[C@@H](CC(=O)O)C(=O)O)C(C)C)C(C)C`, the activity (max response) was -8.42% (inactive). For the compound `CN1CCN(CCCN2c3ccccc3Sc3ccc(C(F)(F)F)cc32)CC1`, the Potency is 20.6 µM (active) and 25.1 µM (active). As to `Cc1c(C(=O)Nc2ccc(N3C[C@@H](C)O[C@@H](C)C3)nc2)cccc1-c1ccc(OC(F)(F)F)cc1`, the activity (max response) was -4.43% (inactive).

As to `CC(C)Oc1cc(Nc2nc(N[C@@H](C)c3ccc(F)cn3)ncc2Cl)[nH]n1`, the activity (max response) is -7.04% (inactive). In the case of `CCC(c1ccc(O)cc1)C(CC)c1ccc(O)cc1` (centres undefined), the Potency is 17.8 µM (active). In the case of `CC(C(=O)O)c1cccc(C(=O)c2ccccc2)c1` (centres undefined), the activity (max response) was 3.98% (inactive) and 6.3% (inactive).

`NC(=O)c1cccc(-c2cc(Nc3ccc(OC(F)(F)F)cc3)ncn2)c1`: the Potency is 15.8 µM (active). For the compound `O=C(O)C1CCCN(CCC=C(c2ccccc2)c2ccccc2)C1` (centres undefined), the activity (max response) was -5.26% (inactive). Turning to `CCC(C)CCCCC(=O)N[C@@H](CCN)C(=O)NC(C(=O)N[C@H](CCN)C(=O)N[C@@H]1CCNC(=O)C([C@@H](C)O)NC(=O)[C@@H](CCN)NC(=O)[C@@H](CCN)NC(=O)[C@@H](CC(C)C)NC(=O)[C@H](Cc2ccccc2)NC(=O)[C@H](CCN)NC1=O)[C@@H](C)O` (stereo partly drawn) ({Octanoyl(6-Me)}-[Dab][ξThr(3R)][dDab][dDab][Dab]F[dL][dDab][dDab][ξThr(3R)]; lactam 4-C), the activity (max response) was 3.16% (inactive).

Turning to `Cc1cc(CN2CCN(c3c(Br)cnc4nc(-c5ccc(N6CCN(C)CC6)cc5)[nH]c34)CC2)no1`, the Potency is 31.6 µM (active). `COc1c(N2CCNC(C)C2)c(F)cc2c(=O)c(C(=O)O)cn(C3CC3)c12` (centres undefined): the activity (max response) was -4.21% (inactive) and 1.72% (inactive). With `COC(=O)[C@H](CCCN=C(N)N)NS(=O)(=O)c1ccc(C)cc1`, the activity (max response) was 6.08% (inactive). As for `CCS(=O)(=O)c1cccc(-c2cc(C(=O)NC3CCN(C)CC3)c(C)c3[nH]c4ncc(C)cc4c23)c1`, the Potency was 1 µM (active). For the compound `O=C(Nc1cccc(Cl)c1)Nc1ncc(CCNc2ncnc3ccsc23)s1`, the Potency was 28.2 µM (active). Regarding `NCCc1ccc(O)c(O)c1`, the activity (max response) is -9.5% (inactive) and -1.11% (inactive). Same read-out and setting: in the case of `Cc1ccccc1-n1c(Cn2nc(-c3cccc(O)c3)c3c(N)ncnc32)nc2cccc(C)c2c1=O` it was -11.8% (inactive). In the case of `C[C@@H](NC(=O)c1ncnc(N)c1Cl)c1ncc(C(=O)Nc2cc(C(F)(F)F)c(Cl)cn2)s1`, the Potency was 20 µM (active). With `C[C@H](CCC(=O)O)[C@H]1CCC2C3C[C@H](O)[C@@H]4C[C@H](O)CC[C@]4(C)C3CC[C@@]21C` (some centres undefined), the activity (max response) is 1.86% (inactive). In the case of `COc1cc2nc(N3CCCN(C)CC3)nc(NC3CCN(Cc4ccccc4)CC3)c2cc1OC`, the Potency is 5.62 µM (active).

`Clc1ccc2c(c1)C(N1CCNCC1)=Nc1ccccc1O2`: the activity (max response) is -1.69% (inactive). Still for that read-out and setting: in the case of `OCc1ccc(-c2ccc(-c3ccc(CO)s3)o2)s1` it was -9.77% (inactive); in that of `CN1CCC(=C2c3ccccc3CC(=O)c3sccc32)CC1`, -6.42% (inactive) and -1.59% (inactive).

The nature of the next experiment: Cellular viability qHTS for adrenocortical cancer (ACC) cell line NCI-H295R (AID 1963990). Further: nearly all actives have a fitted effect of over 60% in size. The settings on record: CellTiter-Glo ATP luminescence, 48 h; series mostly up to 46.1 µM. The method in brief: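 Adrenocortical carcinoma cells, suspended at 300 000 cells/mL in serum-free DMEM plus ITS, rested overnight before pin transfer of compound. After two days' incubation, ATP-dependent luminescence was recorded and curve-fitted.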
With `COc1cc2c(Oc3ccc(NC(=O)C4(C(=O)Nc5ccc(F)cc5)CC4)cc3F)ccnc2cc1OCCCN1CCOCC1`, the Potency is 2.82 µM (active). With `Oc1ccc2ccccc2c1SSc1c(O)ccc2ccccc12`, the Potency was 31.6 µM (active).

Consider `Cc1ccc(S(=O)(=O)Nc2nc3ccccc3nc2Nc2ccc3nsnc3c2)cc1`, for which the Potency result was “inactive”.

Consider `Cc1cc(O)c2c(c1)C(=O)c1cccc(O)c1C2=O`, for which the Potency entry is “inactive”. Same read-out and setting: in the case of `O=C1N(c2ccccc2)c2ccccc2C1(Cc1ccncc1)Cc1ccncc1` it was “inactive”; in that of `O=C(NCCCNc1nc(Nc2cccc(NC(=O)N3CCCC3)c2)ncc1I)c1cccs1`, “inactive”; in that of `NS(=O)(=O)c1cc(Cl)c(Cl)c(S(N)(=O)=O)c1`, “inactive”. Same read-out and setting: in the case of `CCc1cccc2c3c([nH]c12)C(CC)(CC(=O)O)OCC3` (centres undefined) it was “inactive”.

Turning to `CCC(=O)N[C@H]1CC[C@H](C(=O)N(C)c2ccc(-c3nc4ccccc4o3)cc2)C1`, the Potency entry is “inactive”. The same measure, in the same setting: in the case of `CC(C)C[C@@H](N)[C@H](O)C(=O)N[C@H](C(=O)N[C@H](C(=O)N[C@@H](CC(=O)O)C(=O)O)C(C)C)C(C)C` it was “inactive”; in that of `CN1CCN(CCCN2c3ccccc3Sc3ccc(C(F)(F)F)cc32)CC1`, 23.1 µM (active).

For the compound `Cc1c(C(=O)Nc2ccc(N3C[C@@H](C)O[C@@H](C)C3)nc2)cccc1-c1ccc(OC(F)(F)F)cc1`, the Potency was 10 µM (active). The same measure, in the same setting: in the case of `CC(C)Oc1cc(Nc2nc(N[C@@H](C)c3ccc(F)cn3)ncc2Cl)[nH]n1` it was “inactive”; in that of `CCC(c1ccc(O)cc1)C(CC)c1ccc(O)cc1` (centres undefined), 15.8 µM (active). The same measure, in the same setting: in the case of `CC(C(=O)O)c1cccc(C(=O)c2ccccc2)c1` (centres undefined) it was “inactive”. For the compound `c1cc(OCCN2CCCCC2)cc(-c2n[nH]c3ccc(-c4ncn[nH]4)cc23)c1`, the Potency result is “inactive”. As to `O=C(O)C1CCCN(CCC=C(c2ccccc2)c2ccccc2)C1` (centres undefined), the Potency entry was “inactive”.

With `CCC(C)CCCCC(=O)N[C@@H](CCN)C(=O)NC(C(=O)N[C@H](CCN)C(=O)N[C@@H]1CCNC(=O)C([C@@H](C)O)NC(=O)[C@@H](CCN)NC(=O)[C@@H](CCN)NC(=O)[C@@H](CC(C)C)NC(=O)[C@H](Cc2ccccc2)NC(=O)[C@H](CCN)NC1=O)[C@@H](C)O` (stereo partly drawn) ({Octanoyl(6-Me)}-[Dab][ξThr(3R)][dDab][dDab][Dab]F[dL][dDab][dDab][ξThr(3R)]; lactam 4-C), the Potency result is “inactive”. For the compound `Clc1ccc(C(Cn2ccnc2)OCc2c(Cl)cccc2Cl)c(Cl)c1` (centres undefined), the Potency was 25.1 µM (active). Same read-out and setting: in the case of `Cc1cc(CN2CCN(c3c(Br)cnc4nc(-c5ccc(N6CCN(C)CC6)cc5)[nH]c34)CC2)no1` it was 28.2 µM (active); in that of `COc1c(N2CCNC(C)C2)c(F)cc2c(=O)c(C(=O)O)cn(C3CC3)c12` (centres undefined), “inactive”. On the same count and under the same terms, in the case of `COC(=O)[C@H](CCCN=C(N)N)NS(=O)(=O)c1ccc(C)cc1` it was “inactive”; in that of `COc1ccc2cc(-c3nc(-c4ccc(S(C)=O)cc4)[nH]c3-c3ccncc3)ccc2c1` (centres undefined), 28.2 µM (active); in that of `CC(C)(C)C(=O)OCOP(=O)(COCCn1cnc2c(N)ncnc21)OCOC(=O)C(C)(C)C`, 18.4 µM (active) and 12.6 µM (active).

In the case of `CCS(=O)(=O)c1cccc(-c2cc(C(=O)NC3CCN(C)CC3)c(C)c3[nH]c4ncc(C)cc4c23)c1`, the Potency is 17.8 µM (active). Same read-out and setting: in the case of `O=C(Nc1cccc(Cl)c1)Nc1ncc(CCNc2ncnc3ccsc23)s1` it was 3.55 µM (active); in that of `NCCc1ccc(O)c(O)c1`, “inactive”. Still for that read-out and setting: in the case of `C[C@H](CCC(=O)O)[C@H]1CCC2C3C[C@H](O)[C@@H]4C[C@H](O)CC[C@]4(C)C3CC[C@@]21C` (some centres undefined) it was “inactive”; in that of `COc1cc2nc(N3CCCN(C)CC3)nc(NC3CCN(Cc4ccccc4)CC3)c2cc1OC`, 8.91 µM (active).

As to `OCc1ccc(-c2ccc(-c3ccc(CO)s3)o2)s1`, the Potency was 28.2 µM (active). The same measure, in the same setting: in the case of `CN1CCC(=C2c3ccccc3CC(=O)c3sccc32)CC1` it was “inactive”.
